{"source": "PubChem BioAssay (EPA / NIEHS)", "note": "The source made the active and inactive calls. The calls were made as follows: active = hit-call score of the fitted dose curve at least 0.9, where 1 is the maximum; inactive = score below 0.9.", "data": [{"assay": "APR_HepG2_MitoMass_72hr: Apredica 72-hour HepG2 Assay for Mitochondrial Mass (AID 2282924);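 also: MitoTracker Red CMXRos stain intensity per cell imaged as mitochondrial mass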", "settings": "high-content imaging, actives raise or lower the signal", "procedure": "APR_HepG2_72hr is a cell-based, multiplexed-readout assay that uses HepG2, a human liver cell line, with measurements taken at 72 hours after chemical dosing in a 384-well plate.APR_HepG2_MitoMass_72hr is one of 10 assay component(s) measured or calculated from the APR_HepG2_72hr assay. It is designed to make measurements of cell phenotype, a form of morphology reporter, as detected with fluorescence intensity signals by HCS Fluorescent Imaging technology.Data from the assay component APR_HepG2_MitoMass_72hr was analyzed into 1 assay endpoint. This assay endpoint, APR_HepG2_MitoMass_72hr, was analyzed with bidirectional fitting relative to DMSO as the negative control and baseline of activity. Using a type of morphology reporter, gain or loss-of-signal activity can be used to understand changes in the signaling. Furthermore, this assay endpoint can be referred to as a primary readout, because this assay has produced multiple assay endpoints where this one serves a signaling function. To generalize the intended target to other relatable targets, this assay endpoint is annotated to the cell morphology intended target family, where the subfamily is organelle conformation.\nCells were treated with dimethyl sulfoxide (DMSO) as a solvent control at a final concentration of 0.5% v/v or with compounds in DMSO with a resulting final DMSO concentration of 0.5% v/v. Compound treatment was done at concentrations of 0.39, 0.78, 1.56, 3.12, 6.24, 12.5, 25, 50, 100, and 200 uM in duplicate on each plate. Cells were treated with compounds for 1, 24, or 72 hr. Carbonyl […] m-chloro-phenylhydrazone (CCCP) and taxol were used as positive controls for mitochondrial function and cytoskeletal stability, respectively; DMSO served as the negative control for this experiment. Cells were fixed by the direct addition of 50 uL formaldehyde in Hank's Balanced Salt Solution (HBSS) to a final concentration of 3.7%. After incubation in the fixation medium for 30 min at room temperature (293-298 K), cells were rinsed twice with HBSS and treated with cell permeabilization buffer (16 uL of 0.5% Triton X-100) for 10 min at room temperature (293-298 K) before labeling. For mitochondrial membrane potential and mitochondrial measurements, pre-fixed cells were incubated with 50 uL of MitoTracker Red CMXRos (Invitrogen) at a concentration of 250 nM for 30 min before fixation. In the remaining cases, post-fixed cells were labeled by incubation with a multiplexed mixture of primary antibodies in HBSS for 60 min at room temperature (293-298 K) to detect immunoreactivity of c-Jun (1:500), phospho-histone H3 (1:100), phospho-histone H2A.x (1:200), p53 (1:400), alpha-tubulin (1:200) and Hoechst 33342 (2 ug/mL). Cells were labeled for multiplexed imaging on two separate plates: a) Hoechst 33342, MitoTracker Red, phospho-histone H3, and alpha-tubulin, and b) Hoechst 33342, phospho-histone H2A.x, and c-Jun. A final rinse with HBSS (50 uL) was performed before analysis. The primary and secondary antibodies for the proteins were phospho-histone H3 (rabbit anti-phospho-histone H3 and FITC-donkey anti-rabbit IgG), phospho-histone H2A.x (mouse anti-phospho-histone H2A.x and FITC-donkey anti-mouse IgG), c-Jun (rabbit anti-phospho-c-Jun and Cy3-donkey anti-rabbit IgG), p53 (sheep anti-p53 and Cy5-donkey anti-sheep IgG), alpha-tubulin (mouse anti-alpha-tubulin and Cy5-donkey anti-mouse IgG). These antibodies are available as the CellCiphr HepG2 assay kit (Millipore).Digital images of each well were captured using a Cellomics ArrayScan VTI (Thermo Scientific Cellomics) (0.8 NA objective, 0.63x optical coupler, and XF-93 filter set) at 20x magnification. The images were acquired using the autofocus feature of the ArrayScan instrument, which entails the following steps. First, the camera focuses on channel 1 (Hoechst 33342), where nuclei are identified. Second, a Z offset of 1 um is used for capturing mitochondria (MitoTracker Red). […]", "values": [{"smiles": "CCNc1nc(Cl)nc(NC(C)(C)C)n1", "outcome": "inactive"}, {"smiles": "Cc1cccc(N)c1", "outcome": "inactive"}, {"smiles": "CCOc1ccc(C(C)(C)COCc2cccc(Oc3ccccc3)c2)cc1", "outcome": "inactive"}, {"smiles": "OCC1CO1", "note": "(stereo not given)", "outcome": "inactive"}, {"smiles": "CCCCc1ccccc1", "outcome": "inactive"}, {"smiles": "CCCCN(CCCC)SN(C)C(=O)Oc1cccc2c1OC(C)(C)C2", "outcome": "inactive"}, {"smiles": "Cc1ccc(O)cc1C", "outcome": "inactive"}, {"smiles": "CCN(CC)c1ccccc1", "outcome": "inactive"}, {"smiles": "[N-]=[N+]=[N-]", "outcome": "inactive"}, {"smiles": "Nc1ccc(Cl)cc1", "outcome": "inactive"}, {"smiles": "O=C(O)C(Cl)Cl", "outcome": "inactive"}, {"smiles": "CCC(C)(C)c1ccc(O)cc1", "AC50": "88 µM (active)"}, {"smiles": "c1ccc(OP(Oc2ccccc2)Oc2ccccc2)cc1", "outcome": "inactive"}, {"smiles": "CCOC(=O)c1ccccc1C(=O)OCC", "outcome": "inactive"}, {"smiles": "COCCOCCO", "outcome": "inactive"}, {"smiles": "ClC(Cl)c1ccccc1", "outcome": "inactive"}, {"smiles": "CCCCN(CCCC)N=O", "outcome": "inactive"}, {"smiles": "CC(Cc1ccc(OCC(=O)O)cc1)NCC(O)c1csc(C(F)(F)F)n1", "note": "(stereo not given)", "outcome": "inactive"}, {"smiles": "CCC1(c2ccccc2)C(=O)N=C(O)NC1=O", "note": "(stereo not given)", "outcome": "inactive"}, {"smiles": "CC(C)(C)OOC(C)(C)C", "outcome": "inactive"}, {"smiles": "ClC(Cl)(Cl)c1ccccc1", "outcome": "inactive"}, {"smiles": "c1ccc2c(c1)Nc1ccccc1S2", "outcome": "inactive"}, {"smiles": "CCCN(CCC)c1c([N+](=O)[O-])cc(C(C)C)cc1[N+](=O)[O-]", "AC50": "40.9 µM (active)"}, {"smiles": "Cc1ccc([N+](=O)[O-])cc1C", "outcome": "inactive"}, {"smiles": "O=P(Oc1ccccc1)(Oc1ccccc1)Oc1ccccc1", "outcome": "inactive"}, {"smiles": "CN(C)C(=O)Cl", "outcome": "inactive"}, {"smiles": "Nc1cc2c3c(c1)C(c1ccccc1)=N[C@@H](NC(=O)c1cccnc1)C(=O)N3CC2", "outcome": "inactive"}, {"smiles": "CCOP(=S)(Oc1ccc([N+](=O)[O-])cc1)c1ccccc1", "note": "(stereo not given)", "outcome": "inactive"}, {"smiles": "CCOP(=S)(OCC)SCSCC", "outcome": "inactive"}, {"smiles": "c1nc[nH]n1", "outcome": "inactive"}, {"smiles": "ClC1=C(Cl)C2(Cl)C3C(Cl)C(Cl)CC3C1(Cl)C2(Cl)Cl", "note": "(stereo not given)", "AC50": "136 µM (active)"}, {"smiles": "O=[N+]([O-])c1ccccc1", "outcome": "inactive"}, {"smiles": "Nc1ccc2ccccc2c1", "AC50": "69.8 µM (active)"}, {"smiles": "CC(Cl)(Cl)C(=O)O", "outcome": "inactive"}, {"smiles": "CC(C)(C)c1ccc(O)cc1", "outcome": "inactive"}, {"smiles": "CCCCCCCc1ccc(O)cc1", "outcome": "inactive"}, {"smiles": "O=[N+]([O-])c1ccc(Cl)c(Cl)c1", "outcome": "inactive"}, {"smiles": "O=P1(N(CCCl)CCCl)NCCCO1", "note": "(stereo not given)", "outcome": "inactive"}, {"smiles": "CSC(C)(C)C=NO", "outcome": "inactive"}, {"smiles": "Cc1ccc(N)cc1N", "outcome": "inactive"}]}]}
